Compound activity deposited in PubChem BioAssay by National Center for Advancing Translational Sciences (NCATS).
The list is not random: actives were taken first. Their share in the collection is about 6.9%.
BAZ2B inh = BAZ2B (human) inhibition | Potency, µM (series often up to 114 µM), for inactives: top-dose activity change, negative = inhibition, usual class: inhibitors | AID 504333 | AlphaScreen BAZ2B-H3K14Ac peptide displacement | Q9UIF8 | actives 4.4% (n = 360,000); also: % is scaled to controls: 0 for no effect and ±100 for the full control effect; nearly all actives have a fitted effect of over 60% in size
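Multi-concentration screen (max 110 uM) measuring displacement of acetylated histone H3 peptide from BAZ2B by AlphaScreen, using 50 nM protein, 50 nM peptide and 10 ug/mL streptavidin donor plus Ni-chelate acceptor beads.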
VDR inh = vitamin D3 receptor (human) inhibition | P11473 | VDR-SRC2-3 peptide fluorescence polarization, 2 h | Potency, µM, without a hit: max response, negative = inhibition, usual class: inhibitors | actives 0.93% (n = 400,000) | AID 504847; also: % is scaled to controls: 0 for no effect and ±100 for the full control effect
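Inhibition of the VDR/SRC2-3 peptide interaction is quantified by fluorescence polarization. Compounds (23 nl, pintool) incubate with the reagents for 2 hours at ambient room temperature.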
L3MBTL1 inh = L3MBTL1 (human) inhibition; Q9Y468; AlphaScreen L3MBTL1–H3K9me1 peptide binding; Potency, µM (top dose mostly 57.1 µM), for the others: at the highest dose activity, negative = inhibition, actives largely listed as inhibitors; actives 0.66% (n = 230,000); also: % is scaled to controls: 0 for no effect and ±100 for the full control effect; nearly all actives have a fitted effect of over 60% in size
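Displacement of a biotinylated histone H3(1-15) peptide monomethylated at Lys9 (75 nM) from L3MBTL1 (50 nM) was measured by AlphaScreen after a 30 min room-temperature compound incubation; cefsulodin titration served as intraplate control.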
JMJD2A Tudor inh = blocks the human JMJD2A Tudor domain; Potency, µM (doses to about 114 µM), for the others: at the top dose activity change, negative = inhibition, most hits filed as inhibitors; AlphaScreen JMJD2A-Tudor / H3K4me3 peptide binding; actives 4.4% (n = 390,000); AID 504339; O75164; also: % is scaled to controls: 0 for no effect and ±100 for the full control effect; nearly all actives have a fitted effect of over 50% in size
HP1b chromo inh = inhibitors of HP1-beta chromodomain binding to methylated histone tails. P83916. AlphaScreen HP1-beta / biotin-H3K9me3 peptide binding. Potency, µM (doses to about 114 µM), for inactives: at the highest dose activity change, negative = inhibition, usual class: inhibitors. actives 0.56% (n = 390,000). AID 540317; also: nearly all actives have a fitted effect of over 70% in size
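AlphaScreen: HP1-beta (50 nM) preformed 30 min with biotin-H3(1-18)K9me3 peptide (50 nM) in PBS pH 7.4, 0.01% Tween-20. Compound added for 30 min at RT, then streptavidin donor/nickel chelate acceptor beads (10 ug/mL) for 30 min.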
PLK1 PBD block = PLK1 (human) polo-box domain binding inhibition; P53350; Plk1 PBD binding of FITC phosphopeptide, fluorescence polarization; Potency, µM, without a hit: max response, negative = inhibition, actives largely listed as inhibitors; actives 2.8% (n = 360,000); also: series mostly up to about 57 µM; % is scaled to controls: 0 for no effect and ±100 for the full control effect; nearly all actives have a fitted effect of over 65% in size
* hit, by the source's call; ? = inconclusive; / = not tested or not shown; [ ] = another dose, or the depositor's remark. Calls follow the shape of the dose curve; as a rule, active = well fitted curve in the direction sought with a large enough effect; inconclusive = small, poorly fitted or top-dose-only effect, or another doubt; inactive = no such curve, though single readings can be large; an effect the other way counts as inactive or inconclusive. Potency is read from the fitted curve at half-maximal effect.

SMILES	BAZ2B inh	VDR inh	L3MBTL1 inh	JMJD2A Tudor inh	HP1b chromo inh	PLK1 PBD block
CCC(CC)NCC(O)COc1ccc(Br)cc1 (centres undefined)	28µM*	-19%	/	1µM*	?	-6%
Nc1ccc(C(=O)c2ccc3c(c2)OCCO3)cc1N	/	-2%	/	-33%	-1%	-9%
Cc1nnc(-c2cccc(Br)c2)c2cn(-c3cccc(Br)c3)nc12	56µM*	-24%	-4%	?	23%	1%
CC(=O)NC(c1ccccc1)c1nc(-c2cccs2)cs1 (centres undefined)	/	/	/	/	/	-4%
CC1CCCC(NC(=O)CCS(=O)(=O)c2cc3c(cc2Cl)NC(=O)CO3)C1C (centres undefined)	-21%	-13%	/	?	11%	27µM*
O=C(NCc1nc2ccccc2[nH]1)C1=C[C@H](c2ccc3c(c2)OCO3)C[C@H](OCc2ccc(CO)cc2)O1	-13%	-1%	28%	-26%	19%	-8%
Cc1cc(C)n2nc(SCC(=O)Nc3cccc(C(F)(F)F)c3)nc2n1	1%	-9%	/	-8%	24%	/
C/C(=N\N=C1\NC(=O)CC(C(=O)O)S1)c1ccc(F)cc1 (centres undefined)	-21%	-14%	-3%	-20%	32%	-5%
Fc1ccc(-[n+]2nc(Nc3ccccc3)sc2-c2c(Cl)cccc2Cl)cc1	40µM*	-12%	?	35µM*	?	-5%
CCC1(C)Cc2c(C#N)c(N)n(N)c(=S)c2CO1 (centres undefined)	3%	-20%	0%	-32%	37%	27µM*
Cc1cccc(CCNC(=O)c2nc(-c3ccc(Cl)cc3)n3c2CCCCC3)c1	10µM*	-2%	/	14µM*	-23%	/
Cc1noc(C)c1C(=O)N1CCC2(CCCN(c3ccncc3)C2)CC1	/	-2%	/	/	/	/
O=c1[nH]c(=S)[nH]c2c1C(c1ccc(Br)cc1)c1c([nH]c(=S)[nH]c1=O)O2	22µM*	89µM*	/	?	32µM*	6µM*
CCOc1c(OC(C)=O)ccc(/C=C2\N=C(SCC)SC2=O)c1[N+](=O)[O-]	45µM*	?	-8%	79µM*	14µM*	30µM*
CC(NC(=O)c1cccs1)c1ccc(Br)cc1 (centres undefined)	/	5%	/	?	4%	-28%
O=c1[nH]cc(S(=O)(=O)c2ccccc2)[nH]1	1%	-30%	6%	-14%[11.4 µM]	?	30µM*
C=CCn1c(CNS(=O)(=O)c2ccc(Br)cc2)n[nH]c1=S	-13%	1%	/	28µM*	29%	-3%
COC(=O)C[C@H]1C[C@H]2c3cc(NC(=O)C4CCOCC4)ccc3O[C@H]2[C@@H](CO)O1	/	/	/	/	/	-2%
CNc1cnn(-c2ccccc2)c(=O)c1Cl	3%	-19%	5%	-14%[11.4 µM]	?	11µM*
O=C(COc1ccc(Br)cc1)Nc1nnc(C2CC2)s1	-1%	-6%	2%	-14%	37%	-13%
Cc1ccc(S(=O)(=O)NNC(=O)c2sc(=S)n(C)c2C)cc1	-33%	10%	-2%	3.5µM*	29%	-9%
CC1CCCCN1C(=O)CSc1nc(-c2ccccc2)cn1N (centres undefined)	/	?	-4%	?	-22%	24µM*
CCOc1ccc(-n2cc(-c3ccccc3)c3c(NCCc4ccccc4)ncnc32)cc1	?	-1%	/	-28%	33%	/
COC(=O)[C@@H]1[C@H]2C[C@H]3c4[nH]c5ccccc5c4CCN3C[C@H]2CC[C@@H]1O	/	11%	/	/	/	/
COc1ccccc1NC1=C(N2CCCCC2)C(=O)c2ccccc2C1=O	32µM*	?	-28%	40µM*	?	-15%
SMILES	BAZ2B inh	VDR inh	L3MBTL1 inh	JMJD2A Tudor inh	HP1b chromo inh	PLK1 PBD block
COc1ccc(CCNCC(=O)N2C(C)CCCC2C)cc1OC (centres undefined)	79µM*	2%	3%	0.79µM*	?	-7%
N#C/C(=C\c1ccccc1)C(=O)NNS(=O)(=O)c1ccc(Br)cc1	/	45µM*	5%	-28%	-1%	21µM*
CC(/C=N/NC(=O)c1cc(C(C)C)[nH]n1)=C\c1ccccc1	12%	-19%	4%	-24%	-1%	30µM*
O=C(O)c1ccc(-n2cccc2/C=N\NC(=O)c2cc3cc(Br)ccc3o2)cc1	7.9µM*	-16%	/	22µM*	45µM*	21µM*
O=C(Nc1nc(-c2ccccn2)cs1)c1cc2ccccc2o1	22µM*	7%	20µM*	25µM*	31%	-11%
COC(=O)C1=C(C)N(Cc2cccnc2)C(=O)/C1=C\c1cccs1	28µM*	/	?	/	/	/
CCN(CC)CCNS(=O)(=O)c1ccc2[nH]cc(C(=O)O)c(=O)c2c1	?	9%	?	56µM*	-13%	-16%
COC(=O)c1ccc(NC(=O)CSc2ccc(-c3sc(-c4ccccc4)nc3C)nn2)cc1	-13%	3%	/	-17%	33%	/
CCc1ccc(NC(=O)CSc2ccc(-c3ccco3)nn2)cc1	-2%	79µM*	/	?	-21%	19µM*
COc1ccc(NC(=O)c2ccc(NC(=O)CSc3nccc(=O)[nH]3)cc2)cc1	56µM*	-4%	/	?	-14%	-24%
Cc1ccc2[nH]c3c(c2c1)CN(C(=O)CN1CCCc2ccccc21)CC3	-14%	10%	12%	28µM*	?	-13%
O=C(CSc1nc2cc(S(=O)(=O)N3CCOCC3)ccc2o1)NC1CCCc2ccccc21 (centres undefined)	-5%	?	2%[11.4 µM]	50µM*	-36%	6.7µM*
CCc1ccc(C2=C(C)C(N3CCC(C(=O)NCc4ccc(C)o4)CC3)=NS2(=O)=O)cc1	-5%	8%	/	-13%	-6%	/
CCOc1cccc(-c2c(C(=O)N/N=C/c3ccoc3)nnn2-c2nonc2N)c1	79µM*	?	/	25µM*	-17%	30µM*
O=C1CC(c2nc(-c3ccccc3)no2)CN1c1ccccc1 (centres undefined)	2%	9%	/	-1%	29%	/
O=C(/C=C/c1ccc(Cl)cc1)NC1CC2CCC1C2 (centres undefined)	-12%	-1%	2%[11.4 µM]	-13%	3%	-18%
C=CCn1c(SCC(=O)Nc2nnc(C)s2)nnc1-c1cccnc1	-35%	-3%	/	56µM*	9%	21µM*
C=CCN(c1ccc(C(=O)N2CCN(c3ccc(F)cc3)CC2)cc1)S(C)(=O)=O	6%	19%	8%	-7%	13%	-7%
Cc1ccc(/C=C/C(=O)Nc2ccc(N(C)C)cc2)o1	35µM*	-25%	-25%	50µM*	?	2%
